Consider 31 molecules from PubChem BioAssay (EPA / NIEHS).

The structures appear in SMILES notation. Activity calls are given as the source filed them. Rule for the calls: active = hit-call score of the fitted dose curve at least 0.9, where 1 is the maximum; inactive = score below 0.9.

Assay [1] is described as follows: ATG_CRE_CIS: Attagene CIS-FACTORIAL HepG2 Assay for human cAMP Responsive Element (CRE) binding protein 3 (AID 2282926). As to conditions: HepG2 CRE cis-reporter, Attagene multiplexed mRNA; actives raise or lower the signal. Put shortly:
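Readout: fluorescently labelled reporter transcripts resolved by capillary electrophoresis after RT-PCR, taken 24 h post-dosing in transfected HepG2. Endogenous transcription factor activity drives each cis-element reporter; gain or loss of signal fitted relative to DMSO control.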

Assay [2] in a line: ATG_CMV_CIS: Attagene CIS-FACTORIAL HepG2 Assay for human CMV (Internal Marker) (AID 2282928).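 Note: endpoint acts as a background internal control marker rather than a target.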 As to conditions: HepG2 CMV promoter reporter, transcription factor profiling; actives raise or lower the signal. Put shortly: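 24 h chemical treatment, HepG2 with transient multi-reporter transfection; RNA → oligo(dT) RT → PCR → 6-FAM extension → HpaI digest → CE fluorescence. Bidirectional fit, DMSO negative control.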

In assay [3] the target is Aryl hydrocarbon receptor (Homo sapiens) (UniProt P35869). As to the kind of experiment: ATG_Ahr_CIS: Attagene CIS-FACTORIAL HepG2 Assay for human Aryl Hydrocarbon Receptor (Ahr) (AID 2282930). As to conditions: HepG2 AhR cis-factorial reporter transcription; actives raise or lower the signal. The procedure, abridged: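 Endogenous factor activity is tracked through cis-promoter reporter units transfected into HepG2 cells. Transcript levels at 24 h are read by fluorescent RT-PCR and capillary electrophoresis, with activity in either direction scored relative to DMSO.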
Chain of Aryl hydrocarbon receptor (Homo sapiens) (P35869 whole entry, looked up): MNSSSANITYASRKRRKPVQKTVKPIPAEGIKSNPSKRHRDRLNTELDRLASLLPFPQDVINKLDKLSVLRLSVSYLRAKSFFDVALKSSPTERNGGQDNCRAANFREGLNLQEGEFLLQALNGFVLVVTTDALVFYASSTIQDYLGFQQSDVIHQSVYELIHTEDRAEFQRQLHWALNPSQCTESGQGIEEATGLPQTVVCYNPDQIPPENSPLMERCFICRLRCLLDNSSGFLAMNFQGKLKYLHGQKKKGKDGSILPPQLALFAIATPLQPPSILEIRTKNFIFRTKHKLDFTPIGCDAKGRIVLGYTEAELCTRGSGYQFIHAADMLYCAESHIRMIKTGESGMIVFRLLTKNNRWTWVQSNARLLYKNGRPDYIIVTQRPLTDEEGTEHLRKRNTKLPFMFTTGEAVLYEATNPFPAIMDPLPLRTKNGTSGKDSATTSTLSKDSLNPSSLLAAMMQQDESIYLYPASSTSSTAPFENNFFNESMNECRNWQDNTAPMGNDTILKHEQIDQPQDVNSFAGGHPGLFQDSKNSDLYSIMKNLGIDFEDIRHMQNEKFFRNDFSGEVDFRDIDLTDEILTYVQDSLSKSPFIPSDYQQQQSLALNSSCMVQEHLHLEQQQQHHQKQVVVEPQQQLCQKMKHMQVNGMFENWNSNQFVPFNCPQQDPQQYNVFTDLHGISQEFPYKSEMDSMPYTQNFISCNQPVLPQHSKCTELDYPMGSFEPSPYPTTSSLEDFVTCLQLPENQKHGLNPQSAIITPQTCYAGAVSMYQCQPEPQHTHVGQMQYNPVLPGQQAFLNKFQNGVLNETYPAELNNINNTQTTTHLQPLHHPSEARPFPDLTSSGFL

A short description of assay [4]: ATG_AP_1_CIS: Attagene CIS-FACTORIAL HepG2 Assay for human Activator Protein 1 (AP-1) (AID 2282931). As to conditions: HepG2 Attagene cis-factorial AP-1 reporter mRNA; actives raise or lower the signal. Put shortly: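 HepG2, transient cis-reporter transfection; 24 h; readout RT-PCR/CE fluorescence; DMSO baseline, gain and loss fitted.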
A short description of assay [5]: ATG_AP_2_CIS: Attagene CIS-FACTORIAL HepG2 Assay for human Activator Protein 2 (AP-2) (AID 2282932). As to conditions: HepG2 AP-2 cis-reporter, Attagene transcription factor profiling; actives raise or lower the signal. Put shortly:
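Read-out: fluorescent reporter mRNA via RT-PCR and capillary electrophoresis, 24 h post-dose in transiently transfected HepG2. Endogenous factors drive cis-promoter reporters; gain or loss of signal fitted bidirectionally against DMSO.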

Assay [6] can be described thus: ATG_BRE_CIS: Attagene CIS-FACTORIAL HepG2 Assay for human Bone Morphogenetic Protein (BMP) Response Element (BRE) (AID 2282933). As to conditions: HepG2 BMP response element reporter, Attagene transcription factor profiling; actives raise or lower the signal. The procedure, abridged: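 Multiplexed cis-reporter assay, HepG2, 24 h exposure. mRNA from reporter units quantified via RT-PCR/CE; DMSO baseline; bidirectional curve fit.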

The target of assay [7] is Retinoic acid receptor alpha (Homo sapiens) (UniProt P10276). As to the kind of experiment: ATG_DR5_RAR_CIS: Attagene CIS-FACTORIAL HepG2 Assay for human Retinoic Acid Receptor Alpha (RARE), DR5 submotif (AID 2282934).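 For AC50: reporter responds to endogenous RAR alpha beta and gamma in HepG2 not RARA alone.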 As to conditions: HepG2 Attagene cis-factorial RARE DR5 reporter, mRNA; actives raise or lower the signal. The procedure, abridged: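 After 24 h of chemical exposure, transiently transfected HepG2 cells were lysed for total RNA; the DR5-regulated reporter transcript was quantified via RT-PCR and capillary electrophoresis, with activity fitted bidirectionally against DMSO.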
Chain of Retinoic acid receptor alpha (Homo sapiens) (P10276 whole entry, looked up): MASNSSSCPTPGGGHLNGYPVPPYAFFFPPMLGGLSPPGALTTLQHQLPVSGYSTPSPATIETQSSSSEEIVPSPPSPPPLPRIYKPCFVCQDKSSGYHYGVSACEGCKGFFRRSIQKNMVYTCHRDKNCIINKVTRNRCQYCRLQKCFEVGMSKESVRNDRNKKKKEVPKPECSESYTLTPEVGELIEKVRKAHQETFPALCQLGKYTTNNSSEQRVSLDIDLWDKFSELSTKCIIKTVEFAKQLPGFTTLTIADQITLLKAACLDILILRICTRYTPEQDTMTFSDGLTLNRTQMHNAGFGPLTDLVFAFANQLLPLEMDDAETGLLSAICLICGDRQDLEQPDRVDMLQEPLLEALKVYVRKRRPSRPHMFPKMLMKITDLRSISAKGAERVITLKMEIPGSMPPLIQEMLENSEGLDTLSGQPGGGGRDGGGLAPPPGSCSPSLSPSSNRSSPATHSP

Assay [8] in a line: ATG_DR4_LXR_CIS: Attagene CIS-FACTORIAL HepG2 Assay for human Liver X Receptor (LXR), DR4 submotif (AID 2282929). As to conditions: HepG2 Attagene DR4 cis-reporter, mRNA transcription; actives raise or lower the signal. The procedure, abridged: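 Total RNA from 24 h-treated, MRTU-transfected HepG2 cells underwent reverse transcription, PCR, fluorescent primer extension and restriction digestion before capillary electrophoresis. Both increases and decreases in reporter signal were fitted against DMSO.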

Assay [9] has as its target CCAAT/enhancer-binding protein beta (Homo sapiens) (UniProt P17676). As to the kind of experiment: ATG_C_EBP_CIS: Attagene CIS-FACTORIAL HepG2 Assay for human CCAAT/Enhancer Binding Protein (C/EBP) beta (AID 2282927). As to conditions: HepG2 Attagene cis-factorial transcription factor reporter; actives raise or lower the signal. Put shortly: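 HepG2, transient MRTU transfection, 24 h treatment. RT-PCR plus CE fluorescence; DMSO negative control, bidirectional fit.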

Chain of CCAAT/enhancer-binding protein beta (Homo sapiens) (P17676 whole entry, looked up): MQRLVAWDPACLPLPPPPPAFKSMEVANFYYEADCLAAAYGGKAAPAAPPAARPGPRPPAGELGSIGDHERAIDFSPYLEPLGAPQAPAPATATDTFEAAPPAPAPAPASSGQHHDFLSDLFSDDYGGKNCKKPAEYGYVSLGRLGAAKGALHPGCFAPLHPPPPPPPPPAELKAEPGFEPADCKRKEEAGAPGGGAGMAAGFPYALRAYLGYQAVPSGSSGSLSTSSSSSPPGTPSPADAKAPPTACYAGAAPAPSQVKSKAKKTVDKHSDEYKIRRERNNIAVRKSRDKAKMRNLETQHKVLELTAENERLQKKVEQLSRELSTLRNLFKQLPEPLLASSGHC

`ClCCOCCOCCCl`: the result in [1], in [2], in assay [3], in [4], in assay [5] and in [6] was inactive. In addition, the result in assay [7] was inactive.
Consider `COC(=O)c1ccc(C(=O)OC)cc1`, for which the molecule was called inactive in [1], in [2], in assay [8], in assay [3], in assay [4] and in [5]. For the same molecule, the call in assay [6] and in assay [7] was inactive.
On to `CC(=O)CCC=C(C)CCC=C(C)C`, for which the outcome in assay [1], in [8], in assay [3], in assay [4], in [5] and in [6] was inactive.
For the molecule `CC(=O)N(C)C`, the result in assay [9], in assay [2], in [8], in assay [3], in assay [5] and in assay [6] was inactive. The molecule was classed as inactive in assay [7].
Regarding `CCCCC/C=C\C=C\C(=O)OCC`, the AC50 – broadly, the midpoint of the concentration-response curve, whichever way the signal moves – in [1] is 58.8 µM (active); in assay [2], 123 µM (active); in assay [8] it was 55.1 µM (active); in assay [7], 28.3 µM (active). Also, the molecule was called inactive in assay [4], in assay [5] and in assay [6].
As to `CC1(C)CC(=O)CC(C)(C)N1`, the molecule was called inactive in [1], in [2], in assay [8], in assay [3], in [4] and in assay [5]. The outcome in [6] was inactive.
As for `CCCCCCCCOC(C)=O`, the outcome in assay [1], in assay [2], in assay [8], in assay [4], in [6] and in assay [7] was inactive.
As for `CCCCOC(=O)C(C)OC(=O)CCC` (centres undefined), the molecule was called inactive in [1], in [2], in assay [8], in assay [4], in [5] and in assay [6]. Further, the result in assay [7] was inactive.
Take `O=C(O)c1cccc(Cl)n1`: the result in assay [1], in [2], in assay [8], in [3], in [4] and in assay [5] was inactive. The call in assay [6] and in assay [7] was inactive.
Take `NC(=O)c1c(Cl)cccc1Cl`: the molecule was classed as inactive in assay [1], in [8], in [4] and in [6]. Further, the AC50 in [3] was 55.4 µM (active).
On to `NC(N)=NC(N)=NCCc1ccccc1`, for which the molecule was called inactive in assay [1], in assay [2], in [8], in [3], in [4] and in assay [5]. Besides, in assay [7], the molecule was classed as inactive. Further, in assay [6], the AC50 is 36.4 µM (active).
Take `CCCCOCCOCCO`: the outcome in assay [1], in assay [2], in [3], in assay [5], in assay [6] and in assay [7] was inactive.
For the molecule `O=C(C=Cc1ccccc1)OCCCc1ccccc1`, the molecule was called inactive in [1], in assay [2], in [8], in assay [6] and in [7].
With `C=C(C)C(=O)OCCN(C)C`, the result in [1], in assay [2], in assay [8], in assay [3], in [4] and in [5] was inactive. Moreover, the molecule was called inactive in assay [6] and in assay [7].
With `Nc1ccc(N)c([N+](=O)[O-])c1`, the outcome in [9], in assay [6] and in [7] was inactive.
Consider `CCCCCC1C(=O)CCC1CC(=O)OC` (centres undefined), for which the result in assay [1], in assay [2], in assay [8], in [3], in assay [4] and in assay [5] was inactive. In addition, the molecule was classed as inactive in assay [6] and in assay [7].
For `CC(=O)CC(C)(C)C1CCCCC1`, the molecule was classed as inactive in assay [1], in assay [2], in assay [8], in [4], in assay [5] and in assay [6]. In addition, the outcome in [7] was inactive.
For `CC(=O)OC(C)(C)C1CC=C(C)CC1` (centres undefined), the molecule was classed as inactive in assay [1], in assay [2], in assay [8], in assay [4], in [5] and in [6]. The molecule was classed as inactive in assay [7].
Turning to `CCOc1ccc(NC(C)=O)cc1`, the molecule was classed as inactive in [1], in assay [2], in assay [8], in assay [4], in assay [5] and in assay [6].
Turning to `N#CCCCC(C#N)CCC#N` (centres undefined), the molecule was classed as inactive in assay [1], in assay [2], in assay [8], in assay [3], in assay [4] and in assay [5]. The molecule was classed as inactive in [6] and in assay [7].
Regarding `CCCCC(CC)COCCO` (centres undefined), the molecule was called inactive in [1], in [2], in [8], in [4] and in assay [6]. In addition, the concentration at half-maximal activity (AC50) in [3] was 19.8 µM (active).
As for `CCOC(=O)C=Cc1ccccc1`, the result in [1], in assay [8], in assay [3], in assay [4], in [5] and in [6] was inactive. Also, the outcome in assay [7] was inactive.
Consider `CCOC(=O)CC(C)C`, for which the molecule was called inactive in [1], in assay [2], in assay [3], in [4], in assay [5] and in assay [6].
As for `S=c1[nH][nH]c(=S)s1`, the outcome in assay [1], in assay [2], in [3], in assay [4], in assay [5] and in [6] was inactive.
For the molecule `CC1(C)CC(N)CC(C)(CN)C1` (centres undefined), the call in [1], in assay [2], in assay [8], in [4], in assay [5] and in assay [6] was inactive. In assay [7], the call was inactive.
As for `N#CCCNCCC#N`, the molecule was classed as inactive in assay [1], in [8], in [3], in assay [4], in assay [5] and in assay [6].
`CC(=O)c1ccc(C)cc1`: the molecule was classed as inactive in [1], in assay [2], in assay [8], in [3], in assay [5] and in assay [6].
On to `CCCC[N+](C)(CCCC)CCCC`, for which the call in assay [1], in assay [2], in assay [4], in [5] and in [6] was inactive.
For `CC(CCO)CC(C)(C)C` (centres undefined), the molecule was called inactive in assay [1], in assay [2], in assay [8], in assay [3], in assay [4] and in assay [5]. In addition, the molecule was called inactive in assay [6] and in assay [7].
As for `CC(C)OB(OC(C)C)OC(C)C`, the molecule was classed as inactive in assay [1], in assay [2], in assay [8], in assay [3], in assay [4] and in [5]. Moreover, in assay [6], the result was inactive.
For the molecule `CC1COC(=O)O1` (centres undefined), the molecule was called inactive in assay [1], in assay [2], in assay [8], in assay [4], in assay [5] and in assay [6].
